Reference: PubChem BioAssay (Tox21)
Where “and” joins values, the source holds several entries; their conditions need not be identical. Identical values can stand only once. Inconclusive results are not listed. Calls of active or inactive are those of the source. Unless noted, calls come from the whole dose curve; as a rule, active = well fitted curve in the direction sought with a large enough effect in the repeat runs; inconclusive = weak or mixed curves; inactive = no such curve, though single readings can be large; an effect the other way counts as inactive or inconclusive.

Assays:
[1] = qHTS assay for small molecules that induce genotoxicity in human embryonic kidney cells expressing luciferase-tagged ATAD5 (AID 651632); note: nearly all actives have a fitted effect of over 15% in size
Summary of the method: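 Luminescent reporter readout, HEK293T ATAD5-luc line: 16 hr drug exposure (37C, 5% CO2) followed by Amplite, 30 min RT.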

[2] = qHTS assay for small molecule agonists of the p53 signaling pathway - cell viability (AID 651633; calls by dose curve;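 note: p53RE-bla HCT reporter cells with a stable beta-lactamase p53 reporter; series mostly up to about 83 µM; nearly all actives have a fitted effect of over 30% in size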)
Summary of the method: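 p53RE-bla cells, seeded at 4,000 per well and rested 5 h at 37 C/5% CO2, received compounds in DMSO for 16 h at 37 C. CellTiter-Glo was then added, and luminescence was read after 30 min at room temperature to gauge cytotoxicity.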

[3] = qHTS assay for small molecules that induce genotoxicity in human embryonic kidney cells expressing luciferase-tagged ATAD5 - cell viability (AID 651634; calls by dose curve; note: nearly all actives have a fitted effect of over 25% in size; note: potency is the fitted concentration of half-maximal effect)
Summary of the method: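 Viability read: CellTiter-Fluor fluorescence, 30 min at 37C. Cells: HEK293T, luciferase-tagged ATAD5. Exposure: 15.5 hr, 37C, 5% CO2, compound or DMSO vehicle.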

[4] = qHTS assay for small molecule disruptors of the mitochondrial membrane potential - cell viability (AID 720634; calls by dose curve;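 note: human HepG2 liver cancer cells; series mostly up to about 83 µM; nearly all actives have a fitted effect of over 20% in size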)
Summary of the method: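 HepG2, 1 hr compound, 37 C. ATP luminescence via CellTiter-Glo, 30 min RT, same well as m-MPI.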

[5] = qHTS assay to test for compound auto fluorescence at 590 nm (red) in HepG2 cells (AID 720674)
Summary of the method: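 Compound auto-fluorescence is scored relative to Rose Bengal sodium, measured at 540/590 nm in live HepG2 cultures after 1 hr compound contact (37 C, 5% CO2).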

[6] = qHTS assay to test for compound auto fluorescence at 535 nm (green) in HepG2 cells (AID 720675)
[7] = qHTS assay to test for compound auto fluorescence at 590 nm (red) in HEK293 cells (AID 720679)
Summary of the method: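 We plated HEK293 cells in 10% dialyzed FBS medium, let them adhere for 4-5 hr, then added 23 nL compound. Overnight at 37C and 5% CO2 preceded fluorescence measurement at 540/590nm.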

[8] = qHTS assay to test for compound auto fluorescence at 535 nm (green) in HEK293 cells (AID 720680)
[9] = qHTS assay to test for compound auto fluorescence at 460 nm (blue) in HEK293 cell free culture (AID 720681)
Summary of the method: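 Test compounds were pinned into cell-free culture medium (DMEM with 10% FBS) and fluorescence was read directly at Ex/Em 405/460 nm. Signals were expressed as fluorescence equivalents of triamterene, with DMSO vehicle as control.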

[10] = qHTS assay to test for compound auto fluorescence at 535 nm (green) in HEK293 cell free culture (AID 720682)
Summary of the method: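 Using fluorescein as calibrant, autofluorescence was quantified at 485/535 nm in cell-free DMEM containing 10% FBS after pintool addition of compound or vehicle.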

[11] = qHTS assay to test for compound auto fluorescence at 590 nm (red) in HEK293 cell free culture (AID 720683)
Summary of the method: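 Tox21 10K library compounds were pinned into cell-free DMEM with 10% FBS and fluorescence was read at excitation 540 nm. Activity is expressed as Rose Bengal sodium equivalency.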

[12] = qHTS assay to test for compound auto fluorescence at 590 nm (red) in HepG2 cell free culture (AID 720684)
Summary of the method: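 Measured in medium alone (MEM containing 10% FBS) following pintool addition of compound; emission at 590 nm with 540 nm excitation, referenced to Rose Bengal sodium.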

[13] = qHTS assay to test for compound auto fluorescence at 460 nm (blue) in HepG2 cell free culture (AID 720685)
Summary of the method: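 Compound (23 nL) or DMSO pinned into cell-free MEM with 10% FBS; blue fluorescence read at 405/460 nm excitation/emission, expressed as auto-fluorescence equivalency to triamterene.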

[14] = qHTS assay to test for compound auto fluorescence at 535 nm (green) in HepG2 cell free culture (AID 720686)
[15] = qHTS assay to test for compound auto fluorescence at 460 nm (blue) in HepG2 cells (AID 720687)
Summary of the method: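 Cells (2,000/well in MEM with 10% FBS) attached overnight at 37 C, then were exposed to compound or DMSO for 1 hr at 37 C, 5% CO2. Fluorescence read at Ex/Em 405/460 nm, expressed as triamterene-equivalent signal.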

[16] = target: Glucocorticoid receptor (Homo sapiens) (UniProt P04150); assay: qHTS assay to identify small molecule agonists of the glucocorticoid receptor (GR) signaling pathway (AID 720691; active = well fitted activation curve with a large enough effect in the signal ratio in the repeat runs, not every such curve was filed as active; the % refers to the signal ratio)
Chain of Glucocorticoid receptor (Homo sapiens) (P04150 whole entry, looked up): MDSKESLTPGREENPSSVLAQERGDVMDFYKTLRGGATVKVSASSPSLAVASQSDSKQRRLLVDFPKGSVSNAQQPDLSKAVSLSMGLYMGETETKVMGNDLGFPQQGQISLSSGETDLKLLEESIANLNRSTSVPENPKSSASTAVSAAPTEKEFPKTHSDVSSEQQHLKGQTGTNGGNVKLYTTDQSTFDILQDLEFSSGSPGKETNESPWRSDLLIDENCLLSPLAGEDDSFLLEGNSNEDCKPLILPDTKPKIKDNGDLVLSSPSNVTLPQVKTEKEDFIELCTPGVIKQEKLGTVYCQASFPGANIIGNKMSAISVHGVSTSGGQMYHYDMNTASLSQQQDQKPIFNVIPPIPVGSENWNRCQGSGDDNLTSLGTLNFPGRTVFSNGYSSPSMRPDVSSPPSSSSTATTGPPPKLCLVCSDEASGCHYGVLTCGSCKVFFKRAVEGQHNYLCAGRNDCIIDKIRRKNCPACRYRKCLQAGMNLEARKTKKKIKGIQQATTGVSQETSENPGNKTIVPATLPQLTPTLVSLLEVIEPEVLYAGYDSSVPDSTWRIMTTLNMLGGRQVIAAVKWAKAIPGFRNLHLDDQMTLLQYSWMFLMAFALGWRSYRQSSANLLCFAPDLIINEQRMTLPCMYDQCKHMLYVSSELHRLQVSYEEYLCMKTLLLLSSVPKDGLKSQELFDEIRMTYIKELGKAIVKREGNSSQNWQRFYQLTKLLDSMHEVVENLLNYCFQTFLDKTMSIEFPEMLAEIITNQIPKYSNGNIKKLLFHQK
Summary of the method: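 qHTS in GR-bla HeLa cells: 4 h settling at 37 C/5% CO2, 18 h compound incubation at 37 C, 2 h LiveBLAzer B/G FRET substrate at room temperature, fluorescence intensity measured.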

[17] = target: Glucocorticoid receptor (Homo sapiens) (UniProt P04150); assay: qHTS assay to identify small molecule antagonists of the glucocorticoid receptor (GR) signaling pathway (AID 720692; active = well fitted inhibition curve with a large enough effect in the signal ratio in the repeat runs, not every such curve was filed as active; the % refers to the signal ratio; note: potency is the fitted concentration of half-maximal effect)
Summary of the method: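 Inhibition of glucocorticoid signalling is measured in HeLa cells with a GRE-controlled beta-lactamase reporter; cells are co-treated with compound and 5 nM dexamethasone (final) for 18 h before FRET substrate readout.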

[18] = qHTS assay to test for compound auto fluorescence at 460 nm (blue) in HEK293 cells (AID 720678)
Summary of the method: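 Triamterene serves as the blue fluorophore standard. Compound signal at 405/460 nm is read in HEK293 wells (2,000 cells, 10% dialyzed FBS) after overnight treatment at 37C.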

Measured: Potency

CC(=O)O[C@@]12CO[C@@H]1C[C@H](O)[C@@]1(C)C(=O)[C@H](O)C3=C(C)[C@@H](OC(=O)[C@H](O)[C@@H](NC(=O)OC(C)(C)C)c4ccccc4)C[C@@](O)([C@@H](OC(=O)c4ccccc4)[C@H]21)C3(C)C
active: [3] 11.9 nM and 8.4 nM | [17] 10.7 µM
not listed: [18]
inactive: all other assays above

[Ca+2]
not listed: [2] | [6] | [17]
inactive: all other assays above

NS(=O)(=O)Cc1noc2ccccc12
not listed: [3] | [12] | [15] | [17]
inactive: all other assays above

CCN(Cc1ccccc1)c1ccccc1
not listed: [6] | [12] | [16] | [17]
inactive: all other assays above

Cc1ccccc1N=C(N)N=C(N)N
not listed: [5] | [7] | [17] | [18]
inactive: all other assays above
